Drawing on PubChem BioAssay (NCI), this text covers growth for 13 molecules.

Structures are written as SMILES. About 83,000 compounds went through this panel and 20% of them were active in at least one assay; those are over-represented in the sample as a whole.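 Plates (96-well) were seeded with cells, treated with compound at one concentration, and incubated for 48 hours before percent growth was determined.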 Values without a mark were called inactive. Activity calls are given as the source filed them. How the source made its calls: active means growth percent below 10; inactive means the rest.

Test systems include HCT-15 colon; HT29 colon; SNB-75 CNS; SNB-19 CNS; U251 CNS; PC-3 prostate; SK-MEL-5 melanoma; UACC-62 melanoma; LOX IMVI melanoma; SK-MEL-28 melanoma.
What all share (assay): NCI-60 one-dose screen, 48 h (100 = growth as untreated, 0 = no growth, -100 = all killed)
Holding throughout (details): 10 µM unless noted

`COc1ccc(/C=C\c2cc(OC)c(OC)c(OC)c2)c(NS(=O)(=O)c2ccc(C)cc2)c1O`: the growth is 15.1% in the test on HCT-15 colon; 17.4% in the test on HT29 colon; 41.6% in the test on SNB-75 CNS; 48.1% in the test with SNB-19 CNS; 20.7% in the test with U251 CNS; 36.3% in the test on PC-3 prostate. Further, the growth was -42.3% (active) with SK-MEL-5 melanoma, 53% in the test on UACC-62 melanoma, 18.3% in the test with LOX IMVI melanoma and 61.7% in the test on SK-MEL-28 melanoma.
As to `CN[C@@]1(c2ccccc2Cl)CCCC[C@@H]1NCC1CCCO1` (stereo not given in full), the growth was 104% in the test on HCT-15 colon; 101% in the test with HT29 colon; 88.2% in the test with SNB-75 CNS; 95.8% in the test with SNB-19 CNS; 98.2% in the test on U251 CNS; 94.2% in the test with PC-3 prostate. The growth with SK-MEL-5 melanoma is 102%; in the test with UACC-62 melanoma, 96.5%; with LOX IMVI melanoma, 97.8%; in the test with SK-MEL-28 melanoma, 101%.
Regarding `CN1CC(=O)N(O)C1(C)c1cccnc1` (stereo not given), the growth with HCT-15 colon was 96.9%; with HT29 colon it was 97.8%; in the test on SNB-75 CNS it was 88.5%; in the test on SNB-19 CNS, 105%; with U251 CNS, 102%; in the test on PC-3 prostate, 95.8%. For the same molecule, the growth in the test on SK-MEL-5 melanoma was 101%; with UACC-62 melanoma, 104%; in the test with LOX IMVI melanoma, 97.3%; in the test with SK-MEL-28 melanoma it was 103%.
In the case of `O=C1Nc2ccccc2C2c3cccn3-c3ccccc3CN12` (stereo not given), the growth was 38% in the test on HCT-15 colon; 11.3% with HT29 colon; 21.1% in the test on SNB-75 CNS; 73.4% in the test with SNB-19 CNS; 14.7% in the test with U251 CNS; 48.6% with PC-3 prostate. In addition, the growth was 43.1% in the test on SK-MEL-5 melanoma, 35% in the test on UACC-62 melanoma, 63% in the test on LOX IMVI melanoma and 66.6% with SK-MEL-28 melanoma.
Regarding `O=C(O)C(Cl)(Cl)C(F)(F)F`, the growth is 104% in the test with HCT-15 colon; 103% in the test with HT29 colon; 97.7% in the test with SNB-75 CNS; 105% in the test on SNB-19 CNS; 108% in the test with U251 CNS; 102% in the test with PC-3 prostate. For the same molecule, the growth with SK-MEL-5 melanoma is 103%; in the test on UACC-62 melanoma it was 105%; with LOX IMVI melanoma, 106%; in the test on SK-MEL-28 melanoma it was 110%.
With `C[C@]12CC[C@H]3[C@@H](CC[C@]4(O)C[C@@H](O[C@@H]5O[C@H](CO)[C@@H](O[C@@H]6OC[C@@H](O)[C@H](O)[C@H]6O)[C@H](O)[C@H]5O)CC[C@]34C=O)[C@@]1(O)CC[C@@H]2C1=CC(=O)OC1`, the growth was -9.5% (active) in the test on HCT-15 colon; 3.12% (active) with HT29 colon; 28% with SNB-75 CNS; 26% with SNB-19 CNS; 4.09% (active) in the test with U251 CNS; 4.54% (active) in the test on PC-3 prostate. Also, the growth was -14.1% (active) with SK-MEL-5 melanoma, 1.05% (active) with UACC-62 melanoma, -37.3% (active) in the test with LOX IMVI melanoma and 41.6% in the test on SK-MEL-28 melanoma.
Take `CN1CCC(c2c[nH]c3ccccc23)C1` (stereo not given): the growth was 102% in the test on HCT-15 colon; 100% with HT29 colon; 95.5% with SNB-75 CNS; 95.2% in the test on SNB-19 CNS; 98.2% in the test on U251 CNS; 112% with PC-3 prostate. Further, the growth was 130% in the test with SK-MEL-5 melanoma, 107% with UACC-62 melanoma, 88.2% with LOX IMVI melanoma and 107% in the test with SK-MEL-28 melanoma.
Consider `Cc1c(C)c([N+](=O)[O-])c(C)c(C)c1[N+](=O)[O-]`, for which the growth with HCT-15 colon was 100%; with HT29 colon, 100%; with SNB-75 CNS, 113%; in the test on SNB-19 CNS, 103%; with U251 CNS, 99.2%; in the test on PC-3 prostate, 105%. Besides, the growth is 107% in the test with SK-MEL-5 melanoma, 102% in the test on UACC-62 melanoma, 106% in the test with LOX IMVI melanoma and 108% in the test on SK-MEL-28 melanoma.
On to `COC(C(=O)[C@@H](O)[C@@H](C)O)[C@@H]1Cc2cc3cc(O[C@H]4C[C@@H](O[C@H]5C[C@@H](O)[C@H](O)C(C)O5)[C@H](O)C(C)O4)c(C)c(O)c3c(O)c2C(=O)[C@H]1O[C@H]1C[C@@H](O[C@H]2C[C@@H](O[C@H]3C[C@@H](O)[C@@H](O)C(C)O3)[C@@H](O)C(C)O2)[C@H](O)C(C)O1` (stereo not given in full), for which the growth in the test on HCT-15 colon was 47.7%; with HT29 colon, -11.9% (active); in the test on SNB-75 CNS it was -31.8% (active); with SNB-19 CNS, 11.7%; in the test on U251 CNS, 1.11% (active); in the test on PC-3 prostate it was 21.6%. In addition, the growth with SK-MEL-5 melanoma was -49.2% (active); in the test with UACC-62 melanoma, -52.2% (active); in the test with LOX IMVI melanoma, -10.6% (active); in the test on SK-MEL-28 melanoma, -9.88% (active).
For `C#C[C@]1(OC(=O)CCCCCC)CC[C@H]2[C@@H]3CCC4=CC(=O)CC[C@@H]4[C@H]3CC[C@@]21C`, the growth was 39.9% with HCT-15 colon; 9.11% (active) with HT29 colon; 81.5% in the test on SNB-75 CNS; 53.7% in the test on SNB-19 CNS; 50.9% with U251 CNS; 32.7% in the test with PC-3 prostate. Further, the growth with SK-MEL-5 melanoma is 20.5%; in the test with UACC-62 melanoma, 25.6%; in the test on LOX IMVI melanoma, 8.13% (active); in the test on SK-MEL-28 melanoma, 43.3%.
As to `C[C@]12CCc3sc(NCCc4ccccc4)nc3C1=CC[C@@H]1[C@@H]2CC[C@]2(C)C(=O)CC[C@@H]12`, the growth was 22.5% in the test with HCT-15 colon; 34.3% in the test on HT29 colon; 85.5% in the test with SNB-75 CNS; 80.2% in the test on SNB-19 CNS; 60.1% in the test with U251 CNS; 38.8% with PC-3 prostate. In addition, the growth was 66% in the test on SK-MEL-5 melanoma, 75.6% with UACC-62 melanoma, 70.2% in the test with LOX IMVI melanoma and 83.3% in the test with SK-MEL-28 melanoma.
Consider `COc1cccc2c1c(C(=O)c1ccco1)cn2Cc1ccc(F)cc1`, for which the growth with HCT-15 colon was 103%; with HT29 colon, 118%; in the test on SNB-75 CNS, 121%; with SNB-19 CNS it was 119%; in the test with U251 CNS, 112%; in the test with PC-3 prostate it was 105%. Besides, the growth was 96.3% in the test with SK-MEL-5 melanoma, 78.3% with UACC-62 melanoma, 109% with LOX IMVI melanoma and 123% in the test with SK-MEL-28 melanoma.
For the molecule `ClCCN(CCCl)c1ccc(OCc2ccccc2)cc1`, the growth in the test on HCT-15 colon is 73.1%; with HT29 colon, 76.7%; in the test on SNB-75 CNS, 53.8%; with SNB-19 CNS, 57.1%; in the test on U251 CNS it was 40.5%; with PC-3 prostate it was 63.1%. In addition, the growth is 82.7% with SK-MEL-5 melanoma, 44.2% in the test on UACC-62 melanoma, 38.9% with LOX IMVI melanoma and 84.1% with SK-MEL-28 melanoma.
